Compound activity as filed in PubChem.
Most compounds without a hit are left out; they make up all but 10% or so of the library.
JMJD2A Tudor inh – inhibitors of human JMJD2A Tudor domain; Potency, µM (titrated, usually from 114 µM), hits mostly inhibitors; hit rate 4.4% among 390,000; AlphaScreen JMJD2A-Tudor / H3K4me3 peptide binding; AID 504339; note: nearly all actives have a fitted effect of over 50% in size
G9a block – inhibitors of human histone lysine methyltransferase G9a | hit rate 8.8% among 350,000 | Potency, µM (doses to about 102 µM), most hits filed as inhibitors | Q96KQ7 | G9a H3K9 monomethylation, AlphaScreen, 2 h; note: nearly all actives have a fitted effect of over 75% in size
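Compounds were preincubated with 20 nM G9a for 15 min, after which biotinylated H3K9 peptide (500 nM) and SAM (20 uM) started a 2 h room-temperature reaction. Monomethylated product was quantified by antibody-based AlphaScreen chemiluminescence.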
CtBP-E1A inh – CtBP/E1A binding inhibition. AlphaScreen GST-E1A/His-CtBP binding, 1536-well; hits give low values. activity change, % (concentration not given with the values). hit rate 0.49% among 340,000. AID 651724; in the data active = activity change below about -65%; inconclusive = mostly about -30% to -63%
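GST-E1A and His-tagged CtBP (125 nM each as 5X stock) were preincubated with pin-transferred compound for 2 h at 37 °C in the dark, then glutathione donor and nickel acceptor beads were added for 1 h before AlphaScreen reading.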
HP1b chromo inh – inhibitors of HP1-beta chromodomain binding to methylated histone tails. P83916. AlphaScreen HP1-beta / biotin-H3K9me3 peptide binding. Potency, µM (titrated, usually from 114 µM), most hits filed as inhibitors. hit rate 0.56% among 390,000. AID 540317; note: nearly all actives have a fitted effect of over 70% in size
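AlphaScreen: HP1-beta (50 nM) preformed 30 min with biotin-H3(1-18)K9me3 peptide (50 nM) in PBS pH 7.4, 0.01% Tween-20. Compound added for 30 min at RT, then streptavidin donor/nickel chelate acceptor beads (10 ug/mL) for 30 min.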
Six1-Eya2 blk – Six1/Eya2 interaction inhibition | Q15475+O00167 | hit rate 0.56% among 360,000 | AlphaScreen GST-Six1/His-Eya2 binding, biochemical; hits give low values | activity change, % (concentration not given with the values) | AID 651725; in the data active = activity change below about -65%; inconclusive = mostly about -30% to -63%
Target sequence (O00167 whole entry, looked up): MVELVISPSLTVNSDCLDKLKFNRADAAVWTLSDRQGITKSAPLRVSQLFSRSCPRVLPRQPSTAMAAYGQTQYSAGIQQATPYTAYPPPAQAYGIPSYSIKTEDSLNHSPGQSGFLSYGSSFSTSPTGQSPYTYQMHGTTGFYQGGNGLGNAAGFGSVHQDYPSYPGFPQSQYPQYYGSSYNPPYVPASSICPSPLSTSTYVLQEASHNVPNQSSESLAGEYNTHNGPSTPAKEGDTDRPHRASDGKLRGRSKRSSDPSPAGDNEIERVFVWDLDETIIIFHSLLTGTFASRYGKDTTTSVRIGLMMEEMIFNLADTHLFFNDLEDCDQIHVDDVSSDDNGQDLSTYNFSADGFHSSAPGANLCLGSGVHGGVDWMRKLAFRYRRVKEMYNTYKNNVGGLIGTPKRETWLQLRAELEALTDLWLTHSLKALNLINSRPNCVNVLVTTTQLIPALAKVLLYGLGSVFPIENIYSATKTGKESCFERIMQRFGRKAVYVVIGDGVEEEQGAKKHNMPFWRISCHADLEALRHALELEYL
Target sequence (Q15475 whole entry, looked up): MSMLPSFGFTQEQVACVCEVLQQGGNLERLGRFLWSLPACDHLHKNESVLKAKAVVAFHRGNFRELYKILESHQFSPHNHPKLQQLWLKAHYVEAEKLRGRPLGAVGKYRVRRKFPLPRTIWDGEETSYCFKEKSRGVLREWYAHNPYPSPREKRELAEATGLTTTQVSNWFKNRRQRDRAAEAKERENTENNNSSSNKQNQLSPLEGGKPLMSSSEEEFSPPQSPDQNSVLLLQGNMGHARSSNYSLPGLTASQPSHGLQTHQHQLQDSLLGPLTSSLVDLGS
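AlphaScreen with GST-Six1 and His-Eya2 (5X mix: 250 nM and 500 nM), glutathione donor and nickel acceptor beads; buffer 50 mM Tris pH 8.0, 300 mM NaCl, 1 mM TCEP; 1 h at 37 C in the dark.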
BAZ2B block – inhibitors of human BAZ2B bromodomain | AlphaScreen BAZ2B-H3K14Ac peptide displacement | Potency, µM (top dose mostly 114 µM), usual class: inhibitors | Q9UIF8 | hit rate 4.4% among 360,000; note: nearly all actives have a fitted effect of over 60% in size
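Complex of BAZ2B and biotin-H3K14Ac (50 nM apiece) forms over 30 min at RT, then faces library compounds up to 110 uM for another 30 min; AlphaScreen beads added, 20 min dark incubation, luminescence read.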
Large screens that a line does not name were inactive. Unless noted, calls come from the whole dose curve; as a rule, active = well fitted inhibition curve with a large enough effect; inconclusive = small, poorly fitted or top-dose-only effect; inactive = no such curve, though single readings can be large or run the other way.

CCOC(=O)c1cnc2c(C(=O)OCC)cnn2c1N	none (no result: G9a block)
Fc1ccccc1Cn1nnc2c(-n3ccnc3)ncnc21	JMJD2A Tudor inh 56µM
Cc1ccc2c(c1)S/C(=C/c1ccc[n+](C)c1)N2CCO	JMJD2A Tudor inh 25.1µM, G9a block 14.1µM
COc1ccccc1C(=O)NC(=S)Nc1ccc(Cc2ccncc2)cc1	G9a block 32µM, BAZ2B block inconclusive (no result: CtBP-E1A inh)
CCCN1CNc2c(c(=O)[nH]c(=S)n2CCc2c(C)cccc2C)C1	none (no result: G9a block, CtBP-E1A inh, Six1-Eya2 blk, BAZ2B block)
CCC(=O)N1c2ccccc2CC1C(=O)NCc1ccc(OC(C)C)cc1 (stereo not drawn)	none (no result: CtBP-E1A inh, Six1-Eya2 blk)
CC(C)n1nnnc1C(c1ccc(F)cc1)N1CCN(C2CCCC2)CC1 (stereo not drawn)	G9a block 79µM, BAZ2B block inconclusive
Cn1c(SCc2ccccc2)nc2c1c(=O)[nH]c(=O)n2C	none
COc1cc2c(cc1OC)C(COc1ccccc1OC)N(C(=O)CC(C)C)CC2 (stereo not drawn)	none (no result: CtBP-E1A inh, Six1-Eya2 blk)
O=C(NC(=S)Nc1ccccc1)c1ccc(Br)o1	G9a block inconclusive (no result: CtBP-E1A inh)
Cc1cc(C)cc(N2Cc3ccccc3C2)c1	G9a block 10µM
CCOC(=O)c1cccc(NC(=O)c2cc3c(=O)n(Cc4cccnc4)ccc3nc2C)c1	none (no result: CtBP-E1A inh, Six1-Eya2 blk)
Cc1ccc(CCNC(=O)c2ccc(CS(=O)(=O)c3ccc(Br)cc3)o2)cc1	none (no result: CtBP-E1A inh, Six1-Eya2 blk)
Cc1cc2ccccc2n1CCNC(=O)c1cc(C(F)(F)F)cc(C(F)(F)F)c1	none (no result: CtBP-E1A inh, Six1-Eya2 blk)
O=C(Nc1ccc(Cl)cc1)OCCn1nnnc1C(c1ccccc1Cl)N1CCOCC1 (stereo not drawn)	JMJD2A Tudor inh 35µM
CC(=O)Nc1ccc(NC(=O)C2CCCN2S(=O)(=O)c2ccc3c(c2)CCCC(=O)N3)cc1 (stereo not drawn)	G9a block inconclusive, BAZ2B block inconclusive (no result: CtBP-E1A inh, Six1-Eya2 blk)
CC(C)N(C(=O)Cn1cc(SCC(=O)Nc2ccccc2F)c2ccccc21)C(C)C	none (no result: CtBP-E1A inh, Six1-Eya2 blk)
CCN(CC)c1ccc(C(=O)NNC(=O)CCNC(=O)c2ccccc2)cc1	none
CN(CCCNC(=O)C1CCN(S(=O)(=O)c2cccc3nsnc23)CC1)Cc1ccccc1	none
CN(C)c1ccc(C2NC(=O)c3ccccc3N2)cc1 (stereo not drawn)	none (no result: G9a block)
Cc1ccc(C(=O)N2CCn3c4c(c5cc(C)ccc53)CCCC42)cc1 (stereo not drawn)	JMJD2A Tudor inh inconclusive, G9a block 11µM, BAZ2B block 14µM (no result: CtBP-E1A inh, Six1-Eya2 blk)
Cc1noc(NS(=O)(=O)c2ccc(NC(=O)CSc3nc4c(cc3C#N)CCC4)cc2)c1C	JMJD2A Tudor inh 25.1µM, G9a block 7.08µM, BAZ2B block inconclusive
CC(C)c1ccc(NC2CCCN(C(=O)c3ccoc3)C2)cc1 (stereo not drawn)	JMJD2A Tudor inh inconclusive, G9a block 44.7µM, BAZ2B block inconclusive (no result: CtBP-E1A inh)
COc1ccc(N2CCN(C(=O)COC(=O)c3ccc(CSC)o3)CC2)cc1	G9a block 16µM, BAZ2B block inconclusive
COc1ccccc1CNC(=O)c1ccc(C)c(-n2cnc3cccnc32)c1	none (no result: CtBP-E1A inh, Six1-Eya2 blk)
CCCSc1nnc2[nH]c(=O)cc(C)n12	none (no result: CtBP-E1A inh, Six1-Eya2 blk)
Cc1cccc(C)c1NC(=O)CN(C)C(=O)CSCc1c(C)noc1C	none
CCOc1ccc(N(C(C)C(=O)NCCSc2ccc(Cl)cc2)S(C)(=O)=O)cc1 (stereo not drawn)	none (no result: CtBP-E1A inh, Six1-Eya2 blk)
COc1ccc(C2CC(=O)c3cc(-c4nc(-c5ccc(Cl)cc5)c(C)s4)c(=O)[nH]c3C2)cc1 (stereo not drawn)	none (no result: CtBP-E1A inh, Six1-Eya2 blk)
CC(=O)Nc1ccc(S(=O)(=O)Nc2ccc(N3CCOCC3)cc2)cc1	none
O=C(CSc1ncn[nH]1)Nc1ccc2c(c1)OCCO2	none
CCc1ccccc1NC1=NCC(=O)N1Cc1ccc(OC)cc1	G9a block 45µM, BAZ2B block inconclusive
Cc1ccccc1-c1noc(-c2cccnc2N(C)Cc2ccc(Cl)cc2)n1	none (no result: CtBP-E1A inh, Six1-Eya2 blk)
CCCOc1cccc(CN2CCCCC2c2cccnc2)c1 (stereo not drawn)	JMJD2A Tudor inh inconclusive, G9a block 44.7µM, BAZ2B block inconclusive
CCOc1ccc(/C=c2\sc3nc(-c4ccco4)nn3c2=O)cc1OCC	JMJD2A Tudor inh inconclusive, G9a block inconclusive
O=C1CCC(C(=O)OCc2ccccc2)N1 (stereo not drawn)	G9a block 6.3µM
O=C1[C@H]2[C@H]3[C@H](O)[C@H](O)C/C(=N\OC[C@@H](O)COCc4ccco4)[C@@H]3CC[C@H]2C(=O)N1c1ccc(F)cc1F	G9a block 50µM (no result: JMJD2A Tudor inh, CtBP-E1A inh, HP1b chromo inh, Six1-Eya2 blk)
CCOCCCNCC(=O)NCC1CCCCC1	JMJD2A Tudor inh 20µM, G9a block 20µM, HP1b chromo inh inconclusive, BAZ2B block 50µM (no result: CtBP-E1A inh)
Cc1cccc(NC(=O)CCCn2nc(C)c3c(C)n(-c4ccccc4)nc3c2=O)c1C	none (no result: CtBP-E1A inh, Six1-Eya2 blk)
COCCN(C(=S)Nc1c(C)cc(C)cc1C)C(C)c1cccnc1 (stereo not drawn)	G9a block 7.1µM, HP1b chromo inh inconclusive
O=S(=O)(Cc1ccccc1)N1CCN(Cc2ccc(Br)cc2)CC1	JMJD2A Tudor inh 3.5µM, HP1b chromo inh inconclusive
COc1ccc(NC(=O)CN2C(=O)c3ccccc3S2(=O)=O)cc1S(=O)(=O)N1CCOCC1	G9a block 50µM
CN(CC(=O)Nc1ccc(F)c(F)c1F)C(=O)CCc1nc2sc3c(c2c(=O)[nH]1)CCCC3	G9a block 50µM, BAZ2B block 50µM
O=c1cc(CSc2nnnn2-c2ccccc2)[nH]c2[nH]n(-c3ccccc3)c(=O)c12	JMJD2A Tudor inh 89µM, G9a block inconclusive, BAZ2B block inconclusive
Cc1ccc(Cn2c(SCc3ccc(C(=O)O)cc3)nc3cccnc32)cc1	none (no result: CtBP-E1A inh, Six1-Eya2 blk)
Cc1cc(NC(=O)c2coc(=O)c(Br)c2)ccc1C(C)C	G9a block 50µM
